Results on one sequence are retold here after article PMC7862700, “An all-to-all approach to the identification of sequence-specific readers for epigenetic DNA modifications on cytosine”.

Assay in all cases: DAPPL (digital affinity profiling via proximity ligation, sequencing); 10 mM Tris-HCl pH 7.5, 50 mM NaCl, 1 mM DTT, 4% glycerol, room temperature, 30 min; GST-TFs on glutathione beads, 16-mer random dsDNA library, 0.1% formaldehyde crosslink after washing; high values mean tight binding
For one test, the target named is T1, FEV (Homo sapiens, UniProt Q99581 1-238).
T1 sequence: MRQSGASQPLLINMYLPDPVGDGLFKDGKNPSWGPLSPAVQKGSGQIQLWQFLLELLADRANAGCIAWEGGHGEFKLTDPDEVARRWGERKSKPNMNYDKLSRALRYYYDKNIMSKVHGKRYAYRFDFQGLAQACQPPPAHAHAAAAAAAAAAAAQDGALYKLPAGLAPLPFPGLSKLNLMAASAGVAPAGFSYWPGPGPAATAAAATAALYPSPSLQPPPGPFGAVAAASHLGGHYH
The following applies: protein: recombinant; tags: N-terminal GST; dsDNA, one strand shown. The method, boiled down:
(§1)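 Human transcription factors fused to GST were expressed in yeast, captured on glutathione beads, given DNA barcodes and pooled with a GST-only negative control. Pools were incubated with 200 nmole of a 16-mer random double-stranded DNA library in Tris/NaCl/DTT/glycerol buffer at room temperature for 30 min. They were then washed, crosslinked with 0.1% formaldehyde, proximity-ligated (BsaI/T4 ligase, 1 h, 37 °C), PCR-amplified and sequenced on an Illumina NextSeq500. Binding signal is each 6-mer's read frequency for a factor divided by its frequency for the GST control.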

For another test, the target named is ETV5 (Homo sapiens, UniProt P41161 1-510). To be noted: protein: recombinant; tags: N-terminal GST; dsDNA, one strand shown. The method, boiled down:
as §1

The next test has as its target HSF1 (Homo sapiens, UniProt Q00613 1-529). To be noted: protein: recombinant; tags: N-terminal GST; chain copies: 3; dsDNA, one strand shown. Put shortly: as §1
The next test concerns the target T2, SPIC (Homo sapiens, UniProt Q8N5J4 1-248).
T2 sequence: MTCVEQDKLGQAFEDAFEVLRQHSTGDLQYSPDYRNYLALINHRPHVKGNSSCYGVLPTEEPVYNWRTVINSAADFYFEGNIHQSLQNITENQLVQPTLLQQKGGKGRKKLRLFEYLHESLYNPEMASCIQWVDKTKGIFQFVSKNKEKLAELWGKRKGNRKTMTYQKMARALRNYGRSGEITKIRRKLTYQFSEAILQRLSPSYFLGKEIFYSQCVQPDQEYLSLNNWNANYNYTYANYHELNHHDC
To be noted: protein: recombinant; tags: N-terminal GST; dsDNA, one strand shown. The method, boiled down:
as §1

The next test addresses ELF4 (Homo sapiens, UniProt Q99607 1-663). To be noted: protein: recombinant; tags: N-terminal GST; dsDNA, one strand shown. The method, boiled down:
as §1

The target in a further test is T3, ELK4 (Homo sapiens, UniProt P28324-2 1-405).
T3 sequence: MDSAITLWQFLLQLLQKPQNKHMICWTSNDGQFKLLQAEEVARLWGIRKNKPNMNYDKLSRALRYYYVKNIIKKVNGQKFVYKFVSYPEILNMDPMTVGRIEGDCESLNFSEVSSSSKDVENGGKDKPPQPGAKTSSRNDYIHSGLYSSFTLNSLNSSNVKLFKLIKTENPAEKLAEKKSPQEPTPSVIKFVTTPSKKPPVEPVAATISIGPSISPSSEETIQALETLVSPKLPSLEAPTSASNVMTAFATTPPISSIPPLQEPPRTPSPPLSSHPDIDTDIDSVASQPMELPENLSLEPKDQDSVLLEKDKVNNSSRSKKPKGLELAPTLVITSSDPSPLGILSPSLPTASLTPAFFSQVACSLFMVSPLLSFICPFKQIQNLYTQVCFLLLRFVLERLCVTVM
The following applies: protein: recombinant; tags: N-terminal GST; dsDNA, one strand shown. The method, boiled down:
as §1

Another test has as its target T4, ETV2 (Homo sapiens, UniProt O00321 1-342).
T4 sequence: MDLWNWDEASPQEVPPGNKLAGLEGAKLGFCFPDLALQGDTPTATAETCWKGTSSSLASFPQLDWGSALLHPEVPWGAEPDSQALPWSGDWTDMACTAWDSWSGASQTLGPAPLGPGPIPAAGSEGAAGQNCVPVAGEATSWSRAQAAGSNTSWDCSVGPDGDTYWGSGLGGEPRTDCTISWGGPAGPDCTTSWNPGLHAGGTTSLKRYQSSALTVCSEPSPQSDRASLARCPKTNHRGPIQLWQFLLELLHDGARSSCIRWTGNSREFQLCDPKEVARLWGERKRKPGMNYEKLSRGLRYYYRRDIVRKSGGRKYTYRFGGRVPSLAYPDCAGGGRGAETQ
The following applies: protein: recombinant; tags: N-terminal GST; dsDNA, one strand shown. Put shortly: as §1

In a further test the target is T5, ELF3 (Homo sapiens, UniProt P78545 1-371).
T5 sequence: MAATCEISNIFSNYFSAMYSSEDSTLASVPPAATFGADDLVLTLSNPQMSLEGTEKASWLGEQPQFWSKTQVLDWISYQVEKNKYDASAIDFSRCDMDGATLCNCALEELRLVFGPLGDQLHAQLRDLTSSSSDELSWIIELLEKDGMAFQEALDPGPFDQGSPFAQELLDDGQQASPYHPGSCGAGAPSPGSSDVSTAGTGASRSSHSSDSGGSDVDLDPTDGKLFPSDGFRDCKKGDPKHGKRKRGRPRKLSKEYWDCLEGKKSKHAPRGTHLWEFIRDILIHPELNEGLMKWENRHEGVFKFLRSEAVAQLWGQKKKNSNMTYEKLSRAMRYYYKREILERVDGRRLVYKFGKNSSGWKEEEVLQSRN
The following applies: protein: recombinant; tags: N-terminal GST; dsDNA, one strand shown. Put shortly:
as §1

The next test deals with CRX (Homo sapiens, UniProt O43186 1-299). To be noted: protein: recombinant; tags: N-terminal GST; dsDNA, one strand shown. The method, boiled down: as §1
Sequence of CRX (O43186 whole entry): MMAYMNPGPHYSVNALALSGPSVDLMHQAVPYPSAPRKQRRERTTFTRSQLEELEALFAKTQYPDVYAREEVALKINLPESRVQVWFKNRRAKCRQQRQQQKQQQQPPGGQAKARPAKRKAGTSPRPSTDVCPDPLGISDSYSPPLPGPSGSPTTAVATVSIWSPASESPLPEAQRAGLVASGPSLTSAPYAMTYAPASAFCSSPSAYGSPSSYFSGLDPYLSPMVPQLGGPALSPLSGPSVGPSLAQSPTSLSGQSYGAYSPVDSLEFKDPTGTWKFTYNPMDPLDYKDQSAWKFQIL
Another test deals with ETV1 (Homo sapiens, UniProt P50549 1-477). To be noted: protein: recombinant; tags: N-terminal GST; dsDNA, one strand shown. The method, boiled down: as §1
Sequence of ETV1 (P50549 whole entry): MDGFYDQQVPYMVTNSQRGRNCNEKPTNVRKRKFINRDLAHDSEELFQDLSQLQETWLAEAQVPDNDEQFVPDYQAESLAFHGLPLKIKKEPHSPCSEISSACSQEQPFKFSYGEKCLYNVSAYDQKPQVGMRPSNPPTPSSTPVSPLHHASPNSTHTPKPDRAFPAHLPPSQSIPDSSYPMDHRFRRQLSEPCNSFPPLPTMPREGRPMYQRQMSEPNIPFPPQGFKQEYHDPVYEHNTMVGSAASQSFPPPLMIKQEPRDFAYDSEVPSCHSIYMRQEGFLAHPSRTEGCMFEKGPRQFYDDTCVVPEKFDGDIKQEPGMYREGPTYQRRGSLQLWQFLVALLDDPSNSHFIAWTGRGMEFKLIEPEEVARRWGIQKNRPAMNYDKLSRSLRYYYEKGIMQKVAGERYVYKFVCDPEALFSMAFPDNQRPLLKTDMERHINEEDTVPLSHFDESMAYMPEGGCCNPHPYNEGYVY
The target in a further test is T6, ERF (Homo sapiens, UniProt P50548 1-548).
T6 sequence: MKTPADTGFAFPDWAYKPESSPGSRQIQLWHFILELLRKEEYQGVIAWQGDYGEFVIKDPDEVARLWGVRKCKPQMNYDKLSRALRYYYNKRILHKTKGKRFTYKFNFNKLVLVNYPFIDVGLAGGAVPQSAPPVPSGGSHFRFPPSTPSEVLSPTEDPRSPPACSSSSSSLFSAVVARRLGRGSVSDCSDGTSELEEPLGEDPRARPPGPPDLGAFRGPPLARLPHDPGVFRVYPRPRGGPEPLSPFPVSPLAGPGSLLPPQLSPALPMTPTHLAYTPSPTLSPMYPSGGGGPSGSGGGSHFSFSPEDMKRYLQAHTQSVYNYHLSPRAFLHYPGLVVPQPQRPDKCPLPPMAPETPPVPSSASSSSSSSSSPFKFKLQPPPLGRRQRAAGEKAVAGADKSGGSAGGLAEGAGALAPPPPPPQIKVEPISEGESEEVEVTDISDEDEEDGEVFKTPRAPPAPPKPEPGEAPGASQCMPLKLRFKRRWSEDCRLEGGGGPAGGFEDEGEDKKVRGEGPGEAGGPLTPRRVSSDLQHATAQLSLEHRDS
The following applies: protein: recombinant; tags: N-terminal GST; dsDNA, one strand shown. The method, boiled down:
as §1

In a further test the target is T7, ETV3L (Homo sapiens, UniProt Q6ZN32 1-361).
T7 sequence: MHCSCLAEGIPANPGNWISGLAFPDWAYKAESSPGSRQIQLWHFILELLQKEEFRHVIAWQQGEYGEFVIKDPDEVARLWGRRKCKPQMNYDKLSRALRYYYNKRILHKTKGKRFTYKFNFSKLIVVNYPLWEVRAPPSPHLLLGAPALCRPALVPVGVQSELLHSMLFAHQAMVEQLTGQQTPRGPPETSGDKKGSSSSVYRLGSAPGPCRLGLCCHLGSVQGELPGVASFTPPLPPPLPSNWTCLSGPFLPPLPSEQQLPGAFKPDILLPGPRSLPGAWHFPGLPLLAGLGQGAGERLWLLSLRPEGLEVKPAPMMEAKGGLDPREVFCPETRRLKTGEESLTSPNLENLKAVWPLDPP
To be noted: protein: recombinant; tags: N-terminal GST; dsDNA, one strand shown. Put shortly:
as §1

A further test deals with T8, ETS2 (Homo sapiens, UniProt P15036 1-469).
T8 sequence: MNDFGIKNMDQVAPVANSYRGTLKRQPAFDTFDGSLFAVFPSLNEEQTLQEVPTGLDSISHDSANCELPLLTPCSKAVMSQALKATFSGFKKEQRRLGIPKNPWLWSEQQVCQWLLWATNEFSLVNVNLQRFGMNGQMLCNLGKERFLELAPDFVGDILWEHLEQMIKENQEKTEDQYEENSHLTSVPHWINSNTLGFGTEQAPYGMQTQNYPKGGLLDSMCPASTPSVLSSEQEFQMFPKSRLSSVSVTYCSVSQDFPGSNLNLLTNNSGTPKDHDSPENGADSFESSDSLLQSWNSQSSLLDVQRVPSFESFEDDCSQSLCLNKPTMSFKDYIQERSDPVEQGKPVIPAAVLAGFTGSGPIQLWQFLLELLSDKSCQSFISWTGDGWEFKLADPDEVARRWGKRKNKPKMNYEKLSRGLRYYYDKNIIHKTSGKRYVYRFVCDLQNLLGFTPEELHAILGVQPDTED
To be noted: protein: recombinant; tags: N-terminal GST; dsDNA, one strand shown. The method, boiled down:
as §1

A further test addresses T9, SPDEF (Homo sapiens, UniProt O95238 1-335).
T9 sequence: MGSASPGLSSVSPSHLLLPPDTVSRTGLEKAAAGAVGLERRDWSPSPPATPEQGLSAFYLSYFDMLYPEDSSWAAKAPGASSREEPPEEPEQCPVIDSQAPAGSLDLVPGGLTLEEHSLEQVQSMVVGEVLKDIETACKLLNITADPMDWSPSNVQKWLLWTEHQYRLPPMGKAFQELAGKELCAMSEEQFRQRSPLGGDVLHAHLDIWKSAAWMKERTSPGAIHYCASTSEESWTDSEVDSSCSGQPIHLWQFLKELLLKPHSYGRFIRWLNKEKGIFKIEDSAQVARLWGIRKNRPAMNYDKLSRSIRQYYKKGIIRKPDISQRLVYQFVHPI
The following applies: protein: recombinant; tags: N-terminal GST; dsDNA, one strand shown. The method, boiled down: as §1

The target in the next test is T10, ETV7 (Homo sapiens, UniProt Q9Y603 1-341).
T10 sequence: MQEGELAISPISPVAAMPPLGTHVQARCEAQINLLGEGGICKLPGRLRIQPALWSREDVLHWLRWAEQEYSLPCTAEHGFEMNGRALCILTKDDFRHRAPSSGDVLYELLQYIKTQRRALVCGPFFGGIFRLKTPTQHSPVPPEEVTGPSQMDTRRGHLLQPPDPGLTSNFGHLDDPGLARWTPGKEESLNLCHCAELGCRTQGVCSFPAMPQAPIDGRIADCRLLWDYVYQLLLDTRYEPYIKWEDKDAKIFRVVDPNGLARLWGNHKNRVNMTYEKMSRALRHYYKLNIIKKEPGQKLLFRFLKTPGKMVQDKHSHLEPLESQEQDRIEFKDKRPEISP
To be noted: protein: recombinant; tags: N-terminal GST; dsDNA, one strand shown. The method, boiled down:
as §1

Another test deals with T11, ELF5 (Homo sapiens, UniProt Q9UKW6-2 1-255).
T11 sequence: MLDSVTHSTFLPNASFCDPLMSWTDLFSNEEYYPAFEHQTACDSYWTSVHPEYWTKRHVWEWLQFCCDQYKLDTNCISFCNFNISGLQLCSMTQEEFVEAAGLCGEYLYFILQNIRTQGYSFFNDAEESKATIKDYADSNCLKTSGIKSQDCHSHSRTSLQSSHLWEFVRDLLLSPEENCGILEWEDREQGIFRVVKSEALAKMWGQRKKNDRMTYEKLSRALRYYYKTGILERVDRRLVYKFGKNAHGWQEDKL
The following applies: protein: recombinant; tags: N-terminal GST; dsDNA, one strand shown. Put shortly:
as §1

The target in another test is T12, ETV3 (Homo sapiens, UniProt P41162-2 1-143).
T12 sequence: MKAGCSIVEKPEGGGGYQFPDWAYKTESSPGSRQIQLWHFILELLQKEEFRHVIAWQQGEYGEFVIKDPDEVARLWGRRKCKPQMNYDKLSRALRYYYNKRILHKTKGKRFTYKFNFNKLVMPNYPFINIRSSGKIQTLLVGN
To be noted: protein: recombinant; tags: N-terminal GST; dsDNA, one strand shown. Put shortly:
as §1

Another test deals with ETV6 (Homo sapiens, UniProt P41212 1-452). The following applies: protein: recombinant; tags: N-terminal GST; dsDNA, one strand shown. Put shortly: as §1
Sequence of ETV6 (P41212 whole entry): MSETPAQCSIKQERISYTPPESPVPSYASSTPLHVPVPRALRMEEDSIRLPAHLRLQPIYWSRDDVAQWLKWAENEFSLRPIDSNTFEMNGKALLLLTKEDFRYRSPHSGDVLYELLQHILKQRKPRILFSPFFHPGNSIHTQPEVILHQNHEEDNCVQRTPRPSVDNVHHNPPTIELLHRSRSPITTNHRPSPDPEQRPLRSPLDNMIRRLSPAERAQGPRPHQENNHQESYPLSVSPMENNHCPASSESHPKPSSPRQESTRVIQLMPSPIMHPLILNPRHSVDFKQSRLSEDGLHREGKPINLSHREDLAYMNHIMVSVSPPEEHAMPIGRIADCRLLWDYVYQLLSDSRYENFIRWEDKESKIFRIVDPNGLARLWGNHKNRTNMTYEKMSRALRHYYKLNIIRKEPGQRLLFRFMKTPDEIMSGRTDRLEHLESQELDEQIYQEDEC

Sequence of ELF4 (Q99607 whole entry): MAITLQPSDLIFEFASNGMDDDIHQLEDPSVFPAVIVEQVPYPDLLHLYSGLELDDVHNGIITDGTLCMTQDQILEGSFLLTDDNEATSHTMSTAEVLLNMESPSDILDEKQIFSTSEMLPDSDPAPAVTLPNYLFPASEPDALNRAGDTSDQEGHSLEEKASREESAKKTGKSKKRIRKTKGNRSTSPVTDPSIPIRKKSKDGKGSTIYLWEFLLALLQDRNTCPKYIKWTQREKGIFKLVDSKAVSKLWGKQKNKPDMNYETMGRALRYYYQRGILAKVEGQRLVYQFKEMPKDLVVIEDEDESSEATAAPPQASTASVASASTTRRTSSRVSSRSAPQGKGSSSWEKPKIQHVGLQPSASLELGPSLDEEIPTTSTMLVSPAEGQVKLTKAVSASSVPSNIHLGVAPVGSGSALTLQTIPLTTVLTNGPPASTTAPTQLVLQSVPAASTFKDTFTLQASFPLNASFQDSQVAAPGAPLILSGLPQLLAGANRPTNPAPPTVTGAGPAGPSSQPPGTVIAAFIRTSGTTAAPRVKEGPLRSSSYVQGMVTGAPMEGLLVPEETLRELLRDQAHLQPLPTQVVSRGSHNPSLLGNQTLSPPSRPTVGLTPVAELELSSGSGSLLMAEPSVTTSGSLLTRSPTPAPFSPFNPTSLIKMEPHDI
Sequence of HSF1 (Q00613 whole entry): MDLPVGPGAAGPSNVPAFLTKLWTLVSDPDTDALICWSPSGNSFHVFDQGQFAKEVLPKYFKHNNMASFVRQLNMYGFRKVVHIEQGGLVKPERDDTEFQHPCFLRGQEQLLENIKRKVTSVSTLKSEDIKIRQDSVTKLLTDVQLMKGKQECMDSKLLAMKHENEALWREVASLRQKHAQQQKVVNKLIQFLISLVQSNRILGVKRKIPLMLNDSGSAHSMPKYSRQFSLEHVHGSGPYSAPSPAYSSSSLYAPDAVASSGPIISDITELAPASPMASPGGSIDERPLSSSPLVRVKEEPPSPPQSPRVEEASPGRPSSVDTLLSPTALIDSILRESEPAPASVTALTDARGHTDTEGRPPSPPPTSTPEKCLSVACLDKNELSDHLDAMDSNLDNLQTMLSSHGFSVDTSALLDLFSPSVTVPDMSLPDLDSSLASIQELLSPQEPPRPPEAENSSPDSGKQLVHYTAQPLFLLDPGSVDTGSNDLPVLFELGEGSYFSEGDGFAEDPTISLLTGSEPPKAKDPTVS
Sequence of ETV5 (P41161 whole entry): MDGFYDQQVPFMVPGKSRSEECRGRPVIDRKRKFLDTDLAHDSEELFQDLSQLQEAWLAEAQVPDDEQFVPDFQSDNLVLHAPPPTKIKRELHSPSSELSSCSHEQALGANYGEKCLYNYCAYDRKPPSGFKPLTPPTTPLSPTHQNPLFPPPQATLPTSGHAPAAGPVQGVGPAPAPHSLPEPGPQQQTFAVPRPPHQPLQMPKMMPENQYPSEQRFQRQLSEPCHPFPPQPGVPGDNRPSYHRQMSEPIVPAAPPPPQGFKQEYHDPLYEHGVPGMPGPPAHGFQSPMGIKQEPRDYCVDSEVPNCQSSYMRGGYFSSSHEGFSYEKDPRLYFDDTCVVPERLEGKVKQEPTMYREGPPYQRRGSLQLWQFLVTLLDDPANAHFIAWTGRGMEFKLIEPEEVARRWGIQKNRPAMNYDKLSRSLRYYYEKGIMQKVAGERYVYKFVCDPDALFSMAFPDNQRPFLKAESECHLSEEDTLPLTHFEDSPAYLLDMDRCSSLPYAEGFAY

Take ATGATG: the binding signal in the test with FEV is 1.27 fold enrichment (6-mer frequency, TF over GST control); with ETV5, 1.33 fold enrichment (6-mer frequency, TF over GST control); in the test with HSF1, 1.24 fold enrichment (6-mer frequency, TF over GST control); in the test with SPIC, 1.35 fold enrichment (6-mer frequency, TF over GST control); with ELF4, 1.37 fold enrichment (6-mer frequency, TF over GST control); in the test with ELK4 it was 1.38 fold enrichment (6-mer frequency, TF over GST control). The binding signal with ETV2 was 1.47 fold enrichment (6-mer frequency, TF over GST control); with ELF3, 1.38 fold enrichment (6-mer frequency, TF over GST control); in the test with CRX, 1.21 fold enrichment (6-mer frequency, TF over GST control); with ETV1, 1.24 fold enrichment (6-mer frequency, TF over GST control); with ERF, 1.27 fold enrichment (6-mer frequency, TF over GST control); in the test with ETV3L it was 1.41 fold enrichment (6-mer frequency, TF over GST control). The binding signal with ETS2 was 1.27 fold enrichment (6-mer frequency, TF over GST control); in the test with SPDEF, 1.22 fold enrichment (6-mer frequency, TF over GST control); with ETV7 it was 1.43 fold enrichment (6-mer frequency, TF over GST control); in the test with ELF5, 1.25 fold enrichment (6-mer frequency, TF over GST control); with ETV3 it was 1.43 fold enrichment (6-mer frequency, TF over GST control); with ETV6, 1.38 fold enrichment (6-mer frequency, TF over GST control).
